Results as given in PubChem BioAssay (Tox21).
Values without a mark were called inactive. The call rests on the fitted dose curve.

molecular target: Gonadotropin-releasing hormone receptor (Homo sapiens) (UniProt P30968); test: Human gonadotropin-releasing hormone receptor (GnRHR) small molecule agonists, calcium flux assay in GnRHR-HEK293 cells (AID 1920063); settings: calcium flux fluorescence, agonist mode; series mostly up to 57.6 µM; activity change: at the top concentration; further: nearly all actives have a fitted effect of over 35% in size
Summary of the method: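 Cells: HEK293 stably expressing human GnRHR. Steps: overnight (18 h) culture, 1 h calcium dye loading at 37 C, compound addition, kinetic fluorescence read at 480/540 nm. Each compound tested at 15 concentrations in triplicate.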
On the % scale 0 is the no-effect control and ±100 the full control effect.

Gonadotropin-releasing hormone receptor (Homo sapiens), sequence (P30968 whole entry, looked up): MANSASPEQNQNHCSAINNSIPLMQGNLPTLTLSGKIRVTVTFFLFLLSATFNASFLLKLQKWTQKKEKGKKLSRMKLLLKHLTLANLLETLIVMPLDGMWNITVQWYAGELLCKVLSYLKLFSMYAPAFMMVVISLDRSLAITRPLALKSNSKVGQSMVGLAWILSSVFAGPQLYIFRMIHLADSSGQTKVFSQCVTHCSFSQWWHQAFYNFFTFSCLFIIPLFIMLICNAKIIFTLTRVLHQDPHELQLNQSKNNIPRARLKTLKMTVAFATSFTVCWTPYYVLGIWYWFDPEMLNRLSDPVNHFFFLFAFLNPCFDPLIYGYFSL

SMILES | activity change
ClCBr | -1.54%
O=C1CN=C(c2ccccc2)c2cc([N+](=O)[O-])ccc2N1 | -1.72% [at 26.4 µM, stronger effect = higher value]
C#CC(C)(C)O | -0.138%
Brc1cccc(-c2ccccc2)c1 | -1.73%
CC[N+]1(CCOC(=O)C(O)(c2ccccc2)c2ccccc2)CCCCC1 | -0.225% [at 26.4 µM, stronger effect = higher value]
CCCCOC(=O)c1ccccc1N | -1.7%
ClCCCCBr | 1.3%
O=S(=O)(Cl)c1ccccc1 | 0.525%
CC(C)CC(N(C)C)C1(c2ccc(Cl)cc2)CCC1 (centres undefined) | 4.45% [at 26.4 µM, stronger effect = higher value]
C[N+]1(CCC(C(N)=O)(c2ccccc2)c2ccccc2)CCCCC1 | 0.969% [at 26.4 µM, stronger effect = higher value]
Nc1ccc([N+](=O)[O-])cc1[N+](=O)[O-] | 0.0291%
ClCCCCCCCl | -0.85%
CCNc1nc(NC(C)C(C)C)nc(SC)n1 (centres undefined) | 16.7%
CC(C)CC(C)Nc1ccc(Nc2ccccc2)cc1 (centres undefined) | -2.71%
CC1(C)COP(Oc2ccccc2)OC1 | 0.182%
CNC(=O)O/N=C(\C)SC | -0.0747%
C[C@H](N)C(=O)c1ccccc1 | 1.37%
O=C1OC(=O)C2C1C1(Cl)C(Cl)=C(Cl)C2(Cl)C1(Cl)Cl (centres undefined) | -2.29%
Nc1cc2c3c(c1)C(c1ccccc1)=N[C@@H](NC(=O)c1cccnc1)C(=O)N3CC2 | -0.489%
O=C(Nc1ccc(F)cc1F)c1cccnc1Oc1cccc(C(F)(F)F)c1 | -0.314%

SMILES | activity change
CC(C)C(Br)C(=O)NC(N)=O (centres undefined) | 0.0607% [at 26.4 µM, stronger effect = higher value]
CCC1(c2cccc(O)c2)CCCCN(C)C1 (centres undefined) | -0.0719% [at 26.4 µM, stronger effect = higher value]
Fc1ccc(C2(Cn3cncn3)OC2c2ccccc2Cl)cc1 (centres undefined) | 0.725%
O=C(O)[C@H](O)[C@@H](O)C(=O)O | 0.0026%
CN1C(=O)COc2c(C(=O)NC3CN4CCC3CC4)cc(Cl)cc21 (centres undefined) | -0.574% [at 26.4 µM, stronger effect = higher value]
COc1c2c(cc3c1OCO3)CCN(C)C2 | 1.39% [at 26.4 µM, stronger effect = higher value]
O=[N+]([O-])c1cc(Cl)c(Cl)cc1Cl | 1.98%
ClC(Cl)C(Cl)(Cl)Cl | 0.468%
c1ccc(Nc2ccc(Nc3ccccc3)cc2)cc1 | -1.91%
Cc1cnc2c(C(=O)O)c(Cl)ccc2c1 | -0.753%
Cc1ccn2nc(S(=O)(=O)Nc3c(F)cccc3F)nc2n1 | -1%
CCCCC(CC)COP(=O)(Oc1ccccc1)Oc1ccccc1 (centres undefined) | 3.42%
C[C@]12CC[C@@H]3c4ccc(OC(=O)N(CCCl)CCCl)cc4CC[C@H]3[C@@H]1CC[C@@H]2O | -0.703% [at 26.4 µM, stronger effect = higher value]
CC(C)(N)Cc1ccc(Cl)cc1 | -1.2% [at 26.4 µM, stronger effect = higher value]
N#Cc1c2ccccc2cc2ccccc12 | 0.258%
N#Cc1c[nH]cc1-c1cccc2c1OC(F)(F)O2 | 0.23%
C=CC(=O)OCC | 0.0435%
CNC(=O)O/N=C(\C)C(C)S(C)(=O)=O (centres undefined) | 0.453% [at 544 µM, stronger effect = higher value]
Cc1ccc2cc3c(ccc4ccccc43)c3c2c1CC3 | 0.356% [at 26.4 µM, stronger effect = higher value]
